# The panel holds about 83,000 compounds, 20% with a hit somewhere; the sample as a whole holds those more often.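 Results are percent growth after 48 hours of single-concentration exposure. 100 means growth as in untreated cells, lower positive values show inhibition; negative values down to -100 show cell death.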 Unmarked numbers belong to inactive results. The source made the active and inactive calls. How the source made its calls: active means growth percent below 10; inactive means the rest.
# Test system: HL-60(TB) leukemia
# Test: NCI-60 one-dose screen, 48 h (100 = growth as untreated, 0 = no growth, -100 = all killed)
# Conditions: 10 µM unless noted
row,SMILES,growth
1,O=C(/C(=C/c1cccc([N+](=O)[O-])c1)c1ccccc1)c1ccccc1,10.6%
2,CCCCC(NC(=O)CN1C(=O)/C(=C/C(C)=C/c2ccccc2)SC1=S)C(=O)O (centres undefined),113%
3,CCOC(=O)c1sc(/N=C2\NC(=O)/C(=C/c3ccc(N4CCN(C)CC4)cc3)S2)nc1C,100%
4,CCCCCCCCn1ccc2cc(NC(=O)Cn3cc(CN4CCCCCC4)nn3)ccc21,-43.1% (active)
5,Cc1ccc(S(=O)(=O)NC(CCC(=O)Nc2ccccc2)C(=O)Nc2ccccc2)cc1 (centres undefined),-2.4% (active)
6,CC(=O)C1CCC2C3CC(F)C4=CC(=O)CCC4(C)C3C(O)CC12C (centres undefined),94.2%
7,COC(=O)c1[nH]nc(OC)c1C1(C(C#N)c2nc3ccccc3s2)CCCc2ccccc21 (centres undefined),79.8%
8,Fc1ccc2[nH]cc(-c3nc(-c4ccsc4)cs3)c2c1,99.3%
9,O=C(CCCCCCSc1nc(-c2ccccc2)cc(-c2ccc(Cl)cc2)n1)NO,-37.5% (active)
10,CC(=O)CC/C=C(\C)[C@H](O)[C@H](C)C(=O)O[C@H]1C[C@H](C)C=C2C=C[C@@]3(C)O[C@@H](O)CC(=O)[C@]3(C)[C@H]21,-21.3% (active)
11,CCn1cc(C2NC(=O)c3cc(F)ccc3N2)c2cccc(Cl)c21 (centres undefined),-50% (active)
12,Cc1cc(Nc2cc(N3CCN(C)CC3)nc(/C=C/c3ccccc3)n2)n[nH]1,-29.7% (active)
13,COc1ccc(CCN2C(=O)C(C)(C)SC2=S)cc1OC,106%
14,O=C(CCCCNC(=O)c1cc(=O)c(O)co1)Nc1ccccc1,54.7%
